Results as given in PubChem BioAssay AID1851 (National Center for Advancing Translational Sciences (NCATS), 2009).
Hit rate of the full screen: of about 16,000 compounds, about 5,700 (36%) were called active. Roughly 24% stayed inconclusive and do not appear here. Some of the results follow. A number with no mark means an inactive call. Calls come from the whole dose curve; as a rule, active = well fitted curve in the direction sought with a large enough effect; inconclusive = small, poorly fitted or top-dose-only effect, or effect the other way; inactive = no such curve, though single readings can be large or run the other way.

The compounds below were run against Cytochrome P450 1A2 (Homo sapiens) (UniProt P05177) (assay: Cytochrome panel assay with activity outcomes). Details: recombinant CYP, pro-luciferin dealkylation, luminescence, p450-cyp1a2; series mostly up to 57.1 µM.
% is set by controls: 0 for no effect and ±100 for the full control effect.

Cytochrome P450 1A2 (Homo sapiens), sequence (P05177 whole entry, looked up): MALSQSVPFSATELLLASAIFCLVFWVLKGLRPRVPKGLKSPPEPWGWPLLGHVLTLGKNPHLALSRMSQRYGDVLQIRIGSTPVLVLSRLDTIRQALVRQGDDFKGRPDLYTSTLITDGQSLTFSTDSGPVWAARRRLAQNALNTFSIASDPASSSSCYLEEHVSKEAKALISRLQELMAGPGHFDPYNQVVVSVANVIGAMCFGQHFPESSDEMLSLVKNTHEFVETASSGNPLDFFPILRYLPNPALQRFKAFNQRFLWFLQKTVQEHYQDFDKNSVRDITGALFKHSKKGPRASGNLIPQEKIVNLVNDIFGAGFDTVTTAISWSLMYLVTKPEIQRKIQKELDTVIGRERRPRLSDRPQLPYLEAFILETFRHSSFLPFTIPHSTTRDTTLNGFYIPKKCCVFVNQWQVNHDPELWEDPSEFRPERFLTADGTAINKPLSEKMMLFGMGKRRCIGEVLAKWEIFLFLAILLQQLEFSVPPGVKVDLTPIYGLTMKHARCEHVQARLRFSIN

Compound	AC50	activity, negative = inhibition
O=C(O)c1cc2ccccc2c(Cc2cc3ccccc3c(C(=O)O)c2O)c1O (tested in a mixture with another compound)	inactive	
O=C1C2C3C=CC(C3)C2C(=O)N1/N=C/c1cn(Cc2ccc(F)cc2)c2ccccc12 (stereo not given)	inactive	
O=C(O)/C=C1\NC(=O)c2ccccc21	inactive	
CCOc1ccc(N2C(=O)/C(=C/c3cccs3)N(CC(=O)OC)C2=S)cc1	inactive	
N#Cc1ccc(CN2CCCC3(CCN(C(=O)c4cccc(F)c4)CC3)C2)cc1	inactive	
O=C(c1cnccn1)N1CCC[C@@]2(CCN(Cc3nccs3)C2)C1	inactive	
O=C(CCOc1ccccc1)Nc1ccccc1	8.91 µM (active)	
COc1cc2c(c(O)c1OC)C(=O)C(OC)CCC2 (stereo not given)	12.6 µM (active)	
CCCCCCCCN1C(=O)N(C)C(N(O)C(=O)NC)C1(C)C (stereo not given)	inactive	
Cc1cccn2c(/C=N/OCc3ccc(F)cc3)c(-c3ccc(Cl)cc3)nc12	2 µM (active)	
CC(=O)N1CCC2(CC1)CN(c1ccccc1)C2	inactive	
CCc1c2c(nc3cccc(OC)c13)OC(CC)C2 (stereo not given)	2 µM (active)	
CN1CCN(NC(=O)CN2C(=O)/C(=C/c3c(Cl)cccc3Cl)SC2=S)CC1	inactive	
CN(CC[C@@H](Oc1ccc(-c2ccccc2)cc1)c1ccc(F)cc1)CC(=O)O	inactive	
Cc1sc(NC(=O)c2ccco2)c(C(c2cccnc2)N2CCCC2)c1C (stereo not given)	14.1 µM (active)	
CCNc1ncc2nc(-c3cc(F)cc(F)c3)c(=O)n(C)c2n1	2 µM (active)	
O=C(NC(N1CCCC1)C(Cl)(Cl)Cl)c1ccccc1 (stereo not given)	11.2 µM (active)	
COc1cccc(CNc2ccc(F)c(Cl)c2)c1O	inactive	
C/C=C1\C(=O)C[C@@H]2[C@@H]3CCC4=CC(=O)CC[C@@]4(C)[C@H]3CC[C@@]12C	inactive	
S=C(S)NCCCn1ccnc1	3.16 µM (active)	
N=C(N)[C@H](N=Nc1ccccc1)C(N)=O	0.794 µM (active)	
CCNCc1cc(OCC)c(OCC(=O)NCCc2ccccc2)cc1Cl	1.78 µM (active)	
CN[C@H]1[C@@H](O[C@@H]2[C@H](O[C@@H]3[C@@H](O)[C@@H](O)[C@@H](N=C(N)N)[C@@H](O)[C@@H]3N=C(N)N)O[C@H](C)[C@@]2(O)C=O)O[C@@H](CO)[C@@H](O)[C@H]1O		-0.443% [at 25.6 µM]
CCc1cc2c(nc1CC)CCN(CC/C(C)=N/OC[C@@H](C)[C@H](OCc1ccccc1)C(C)C)C2		-7.21% [at 11.4 µM]

Compound	AC50	activity, negative = inhibition
O=C(c1cnccn1)N1CCC[C@@]2(CCN(c3ncccn3)C2)C1	inactive	
O=C(c1csnn1)N1CCC2(CC1)CN(Cc1cc(C(F)(F)F)cc(C(F)(F)F)c1)C2	inactive	
CCCCOC(=O)CCc1c(C)[nH]c(=O)c(C#N)c1C	inactive	
C[N+](C)(C)c1ncnc2c1ncn2[C@@H]1CCCCO1		2.33% [at 2.29 µM]
CCCC[C@H]1C[C@@H]1[C@@H]1N(P(=O)(c2ccccc2)c2ccccc2)[C@](CO)(c2ccccc2)CC12CC2	inactive	
CCOCC(=O)Nc1cc(C(=O)Nc2cccc(C)c2C)ccc1Cl	5.01 µM (active)	
O=C(O)c1cc2c(cc1S(=O)(=O)O)[C@H]1[C@@H]([C@H]3[C@H]2[C@@]2(Cl)C(Cl)=C(Cl)[C@]3(Cl)C2(Cl)Cl)[C@]2(Cl)C(Cl)=C(Cl)[C@@]1(Cl)C2(Cl)Cl		-14.5% [at 11.4 µM]
O=C(Nc1cccc(F)c1)N1CCCC2(CCNCC2)C1	inactive	
CN(C)C(=O)Oc1cccc([N+](C)(C)C)c1	inactive	
FC(F)(F)c1cc(Sc2ccccc2)nc(-c2ccccn2)n1	0.891 µM (active)	
Cc1ccc(-c2ccc(/C=N\NC(=O)c3cc4c(ccc5ccccc54)o3)o2)cc1[N+](=O)[O-]	22.4 µM (active)	
CC(=O)OC[C@@H]1O[C@@H](O/N=C2/C[C@@H](O)[C@@H](O)[C@@H]3[C@@H]4C(=O)N(C(C)(C)C)C(=O)[C@H]4CC[C@H]23)[C@H](OC(C)=O)[C@H](OC(C)=O)[C@@H]1OC(C)=O		-2.28% [at 11.4 µM]
Cc1cc(C)n(-c2ccc(F)cc2)c(=O)c1C(=O)O	inactive	
CS(=O)(=O)Nc1cccc(-c2ccc3ncnc(NCc4cccnc4)c3c2)c1	0.316 µM (active)	
C[C@H](C(=O)c1ccccc1)[C@@H](c1ccccc1)N1CCOCC1		-14.9% [at 11.4 µM]
CC(C)NC(=O)N1CCC2(CC1)CCN(C(=O)c1csnn1)CC2	inactive	
Cc1noc(C)c1-c1nccc(N(C)C)n1	0.631 µM (active)	
COc1ccc(CNC(=O)C(c2ccc(C)cc2)N(Cc2cccs2)C(=O)c2ccc3c(c2)OCCO3)cc1 (stereo not given)	inactive	
COc1ccc(C(=O)Nc2nc3c(s2)Cc2cc(OC)ccc2-3)cc1	4.47 µM (active)	
CCOC(=O)c1[nH]c(COC(=O)CCOc2ccccc2OC)c(C(=O)OCC)c1C	8.91 µM (active)	
Cc1noc(C)c1C(=O)N1CCC2(CC1)CN(c1ncccn1)C2	inactive	
Cc1cc(NCc2ccccn2)ccc1Br	4.47 µM (active)	
CS(=O)(=O)N1CCC[C@@]2(CCN(c3ccccn3)C2)C1	inactive	
Cc1c(C(=O)NC2CCCc3ccccc32)oc2ccc(S(=O)(=O)N3CCOCC3)cc12 (stereo not given)	inactive	

Compound	AC50	activity, negative = inhibition
O=C1CCCN1CC(CN1CCOCC1)Sc1nnnn1-c1ccccc1 (stereo not given)	inactive	
Fc1ccc(Nc2ccnc(-c3ccccc3C(F)(F)F)n2)cc1	2 µM (active)	
CC1CCCN(C/C=C/c2ccccc2[N+](=O)[O-])C1 (stereo not given)	14.1 µM (active)	
c1ccc(Nc2nc(-c3ccc4c(c3)OCO4)nc3ccccc23)cc1	1.26 µM (active)	
COc1ccccc1-c1nccc(NCc2cnc(C)cn2)n1	12.6 µM (active)	
N=c1n(CCN2CCOCC2)c2ccccc2n1CC(=O)c1ccc(Cl)c(Cl)c1	1.26 µM (active)	
C=CCn1c(SCC(=O)Nc2ncc(Cc3ccc(Br)cc3)s2)nnc1-c1ccncc1	inactive	
CS(=O)(=O)N1CCC[C@@]2(CCN(C(=O)Nc3cccc(C#N)c3)C2)C1	inactive	
NC(=O)NC(=O)CSc1nnc(-c2ccco2)n1Cc1ccccc1	inactive	
C[C@@H]1CN2[C@H](c3ccc(Br)cc3)[C@H](C)CC[C@H]2C(=O)O1		-6.13% [at 11.4 µM]
NCC[C@H]1CCC[C@H](CCN)N1	inactive	
CCN1C(=O)[C@H]2[C@H]3[C@H](O)[C@H](O)C/C(=N/OC[C@@H](O)COCc4ccco4)[C@@H]3CC[C@@H]2C1=O		-5.56% [at 11.4 µM]
CCOC(=O)C1C(=O)C=C(/C=C/c2ccccc2)CC1c1ccc(Cl)cc1 (stereo not given)	5.01 µM (active)	
O=C(NC(Cc1ccccc1)C(=O)O)/C(=C\c1ccco1)NC(=O)c1ccc(Br)cc1 (stereo not given)	inactive	
CCCn1nc2cc(C(=O)NCc3ccccc3OC)ccc2c1OCC	inactive	
Cn1cc(-c2nc3cncnc3n(C3CC3)c2=O)c2ccccc21	0.2 µM (active)	
COc1ccccc1CN1CCCC2(CCN(C(=O)c3cccn3C)CC2)C1	inactive	
O=C(N/N=C/c1ccco1)c1ccccn1	6.31 µM (active)	
Cn1c2c(c(=O)n(C)c1=O)[C@@H]1c3c(ccc4ccccc34)OC[C@@H]1CO2	inactive	
Cn1c(=O)c(-c2ccccc2)nc2cnc(N3CCOCC3)nc21	2 µM (active)	
COCCNC(=O)c1onc(CSc2ccc(Cl)cc2)c1C(=O)O	inactive	
COc1cccc(-c2nccc(NC3CCNCC3)n2)c1	6.31 µM (active)	
CN1c2ccccc2C(O)=C(C(=O)Nc2ccccc2)S1(=O)=O	inactive	
Cc1noc(C)c1-c1ccc2ncnc(NCc3cccnc3)c2c1	0.316 µM (active)	

Compound	AC50	activity, negative = inhibition
CCCCn1c(NCc2ccccc2NS(=O)(=O)c2ccc(C)cc2)nc2ccccc21	inactive	
COC(=O)N1CC(=O)N(OC)C1c1ccc(Cl)cc1Cl (stereo not given)	inactive	
CCCCN1CCC(CCC(=O)c2cc(Cl)c(N)cc2OC)CC1	inactive	
Cc1ccc(NC(=O)c2cccc(N(C)C)c2)cc1NC(=O)c1ccc(O)cc1	1.26 µM (active)	
CCCCC/C=C\C[C@H](O)/C=C\c1cccc(C[C@H](O)CCCCO)n1	inactive	
COc1ccc(-n2c(=O)c(-c3cccs3)nc3cnc(Nc4cccc(OC)c4)nc32)cc1	inactive	
Cc1ccc(NC(=S)c2nc3ccccc3s2)cc1	0.562 µM (active)	
CNc1ccc(Br)cc(C(=O)/C=C/c2ccc3c(c2)OCO3)c1=O	3.16 µM (active)	
CCOc1ccc(NC(=O)C(=O)NCC2CCCN2CC)cc1 (stereo not given)	inactive	
O=C(Nc1ccc(N=Nc2ccccc2)cc1)c1ccc(Cl)cc1Cl	inactive	
CCCCN1C(=O)C(NC(=O)CC(C)C)(C(F)(F)F)C2=C1CC(C)(C)CC2=O (stereo not given)	inactive	
CCOc1cccc(/C(O)=C2/C(=O)C(=O)N(Cc3ccco3)C2c2ccncc2)c1 (stereo not given)	25.1 µM (active)	
CCn1c(=O)[nH]c2cc(Cl)c(Cl)cc21	0.251 µM (active)	
O=c1[nH]c(=O)n([C@@H]2C[C@H](O)[C@H](CO)O2)cc1C(F)(F)F	inactive	
O=C(CCc1ccccc1)Nc1nncs1	10 µM (active)	
COc1ccccc1CN1CC[C@@]2(CCCN(C(C)=O)C2)C1	inactive	
N=c1n(-c2ccccc2)c(O)cc(=O)n1-c1ccccc1	inactive	
Cc1ccc(NC(=O)/C(=C\c2cccc([N+](=O)[O-])c2)NC(=O)c2cccs2)cc1	inactive	
Cc1cc(N)c2cc(NC(=O)Nc3ccc4nc(C)cc(N)c4c3)ccc2n1		-1.54% [at 11.4 µM]
Cc1ccccc1OCC(O)Cn1c2ccccc2c2ccccc21 (stereo not given)	1.78 µM (active)	
Cc1nn(C)c(C(=O)NNC(=S)Nc2ccc(Cl)cc2)c1[N+](=O)[O-]	inactive	
N#C/C(=N\O)c1nc(-c2ccccc2)cs1	6.31 µM (active)	
COc1ccc(O[C@H]2C=C[C@@H](c3ccccc3)O[C@H]2CO/N=C2/[C@H]3O[C@@H]3[C@@H](O)[C@H]3[C@H]2CCn2c(=O)n(-c4ccccc4)c(=O)n23)cc1		12.3% [at 11.4 µM]
